Common to all, as to assay: NCI-60 one-dose screen, 48 h (100 = growth as untreated, 0 = no growth, -100 = all killed)
What all share (conditions): 10 µM unless noted

For test [1], the system named is HCT-15 colon.
Test [2] concerns HT29 colon.
Test [3] relates to SNB-75 CNS.
Test [4] relates to SNB-19 CNS.
Test [5] deals with U251 CNS.
The subject of test [6] is PC-3 prostate.
Test [7] deals with SK-MEL-5 melanoma.
For test [8], the system named is UACC-62 melanoma.
In test [9] the test system is LOX IMVI melanoma.
Test [10] relates to SK-MEL-28 melanoma.
Test [11] has as its system SK-MEL-2 melanoma.
Test [12] deals with EKVX NSCLC.
Test [13] deals with SN12C renal.
Test [14] relates to UO-31 renal.
Test [15] deals with TK-10 renal.
The test system of test [16] is ACHN renal.
For test [17], the system named is CAKI-1 renal.
The test system of test [18] is A498 renal.
In test [19] the test system is CCRF-CEM leukemia.
Test [20] relates to MOLT-4 leukemia.

Molecules are shown by their SMILES. The panel holds about 83,000 compounds, 20% with a hit somewhere; the sample as a whole holds those more often.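 The endpoint reported here, percent growth, reads 100 for growth as untreated, 0 for no net growth and -100 for all cells dead.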 A number with no mark means an inactive call. Active and inactive are the calls of the source. How the source made its calls: active means growth percent below 10; inactive means the rest.

In the case of `CNC(=O)c1c(NC(=O)c2ccc(C(C)(C)C)cc2)sc2c1CCC(=O)C2`, the growth in test [1] was -20.5% (active); in test [2] it was 3.63% (active); in test [3], -27.8% (active); in test [4], 17.7%; in test [5], 4.12% (active); in test [6] it was -0.67% (active). In addition, the growth in test [7] is -83.1% (active); in test [8] it was 0.579% (active); in test [9] it was 8.5% (active); in [10], 12.2%; in test [11] it was -2.66% (active); in test [12], 14.6%. Also, the growth in test [13] was 7.81% (active); in test [14], -95.5% (active); in test [15], 40%; in test [16] it was -45.9% (active); in test [17] it was -14.3% (active); in test [18], 12.6%. In addition, the growth in test [19] was 1.79% (active); in [20] it was 2.3% (active).

As to `O=S(=O)(NCCNc1cc(-c2c(-c3cccc(O)c3)nc3sccn23)ccn1)c1ccc(Br)cc1`, the growth in test [1] was 44.8%; in [2], 51%; in [3], 26.3%; in test [4], 66.1%; in test [5], 64.6%; in [6], 49.8%. In addition, the growth was 25.2% in test [7]; 56.8% in [8]; 61.6% in test [9]; 84.9% in [10]; 79.5% in [11]; 56.8% in test [12]. In addition, the growth is 45.3% in [13]; -1.33% (active) in test [14]; 83.2% in [15]; 56.7% in test [16]; 39% in test [17]; 51.1% in [18]. The growth in test [19] is 39.9%; in test [20], 32.9%.

Turning to `COc1cc(C2C=C(c3cccc(NC(C)=O)c3)Nc3ncnn32)cc(OC)c1OC` (stereo not given), the growth is 41.4% in test [1]; 10.9% in test [2]; 21.9% in [3]; 52% in test [4]; 25.4% in test [5]; 33.3% in test [6]. Besides, the growth in [7] was 21.6%; in test [8], 22.9%; in test [9], 42.1%; in test [10] it was 51.5%; in [11], 64.9%; in test [12] it was 37.2%. Also, the growth in [13] was 32.9%; in [14], 59.6%; in test [15], 4.84% (active); in test [16] it was 52.8%; in test [17], -10.6% (active); in test [18], 1.13% (active). Moreover, the growth in [19] is 11.5%; in test [20], 9.75% (active).

Turning to `CN(C)CCN1C(=O)c2cccc3c(-c4ccc(-c5nc6c7ccccc7c7ccccc7c6[nH]5)cc4)ccc(c23)C1=O`, the growth in test [1] was 102%; in test [2], 81.1%; in [3], 117%; in test [4] it was 110%; in [5] it was 95.5%; in test [6], 87.9%. Besides, the growth was 101% in test [7]; 112% in [8]; 58% in test [9]; 114% in test [10]; 105% in test [11]; 93.9% in [12]. The growth in [13] is 97.4%; in [14], 96.8%; in [15], 105%; in test [16] it was 112%; in test [17], 88%; in [18], 100%. The values for the growth in [19] and in test [20] were 55.4% and 84%, respectively.

As to `Oc1ccccc1-c1nc2ccccn2c1NCCN1CCOCC1`, the growth in test [1] was 99.4%; in test [2], 93.8%; in [3] it was 80.2%; in test [4], 99.7%; in test [5], 97%; in test [6] it was 87.4%. For the same compound, the growth in test [7] was 98.7%; in test [8], 95.3%; in test [9], 94.4%; in [10] it was 94.4%; in [11], 106%; in test [12], 102%. Besides, the growth in test [13] was 97.1%; in test [14], 89.9%; in test [15] it was 94.8%; in test [16], 95.3%; in [17], 86.9%; in [18], 89.5%. The growth is 94.3% in test [19] and 97.5% in [20].

Regarding `CCCCCCNc1cc(C)nc2ccc(OC)cc12`, the growth in test [1] was 60.9%; in [2], 19.6%; in test [3], 89.2%; in [4], 77.1%; in test [5], 55.1%; in [6], 65.9%. The growth in [7] was 35%; in test [8], 64.1%; in test [9] it was 61.4%; in [10], 67.9%; in [11], 73.7%; in test [12], 65.7%. For the same compound, the growth in test [13] is 67.9%; in [14], 40.4%; in test [15], 80.4%; in [16], 76.4%; in [17], 70.9%; in test [18] it was 22%. Moreover, the growth in test [19] is 60.7%; in [20] it was 50.4%.

On to `C[C@H]1[C@H](C)CC[C@]2(C(=O)N3CCN(C)CC3)CC[C@]3(C)C(=CC[C@@H]4[C@@]5(C)C/C(=C/c6cccnc6)C(=O)C(C)(C)[C@@H]5CC[C@]43C)[C@H]12`, for which the growth was -79.8% (active) in test [1]; -79.3% (active) in test [2]; -9.56% (active) in test [3]; -95.9% (active) in test [4]; -96% (active) in [5]; -79.6% (active) in test [6]. Moreover, the growth was -97.6% (active) in test [7]; -74.7% (active) in test [8]; -97.1% (active) in test [9]; -85.7% (active) in [10]; -82.6% (active) in [11]; -81.5% (active) in test [12]. Also, the growth was -95.3% (active) in test [13]; -92.5% (active) in test [14]; -97.4% (active) in test [15]; -94.4% (active) in test [16]; -42.5% (active) in test [17]; -83.2% (active) in test [18]. The growth in test [19] is -51.7% (active); in test [20] it was -51.9% (active).

Source of the values: PubChem BioAssay (NCI).
